Values without a mark were called inactive. Records with an inconclusive call do not appear. Calls of active or inactive are those of the source. Unless noted, calls follow the shape of the dose curve; as a rule, active = well fitted curve in the direction sought with a large enough effect in the repeat runs; inconclusive = weak or mixed curves; inactive = no such curve, though single readings can be large; an effect the other way counts as inactive or inconclusive.

Potency and outcome data for nine compounds are collected here from PubChem BioAssay (Tox21).

Assay [1] is described as follows: qHTS assay to identify small molecule agonists of the sonic hedgehog signaling (Shh) pathway (AID 1259368; calls by dose curve;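 also: NIH/3T3-derived 3T3Gli1-Luc cells carrying a stable Gli1-driven firefly luciferase reporter; series mostly up to about 92 µM; nearly all actives have a fitted effect of over 15% in size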). The method in brief:
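NIH/3T3-derived 3T3Gli1-Luc cells with stably integrated Gli1-driven firefly luciferase, 2,000 cells/well, compounds added after 4 hr. Incubated 24 hr at 37C, 5% CO2; luminescence read after 30 min with luciferase reagent at room temperature.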

For assay [2], the target named is Estrogen receptor beta (Homo sapiens) (UniProt Q92731). Kind of assay: qHTS assay to identify small molecule agonists of the estrogen receptor beta (ER-beta) signaling pathway (AID 1259377; active = well fitted activation curve with a large enough effect in the signal ratio in the repeat runs, not every such curve was filed as active; the % refers to the signal ratio). A digest of the protocol: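 ER-beta-UAS-bla HEK293T (GripTite) cells carrying a UAS-driven beta-lactamase reporter, in medium with 2% charcoal-stripped FBS, were exposed to compounds for 16 hr at 37C; LiveBLAzer B/G FRET substrate was then added and fluorescence read after 2 hours at room temperature.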

Assay [3] is described as follows: qHTS assay to identify small molecule agonists of the androgen receptor (AR) signaling pathway in the presence of an antagonist - cell viability counter screen (AID 1259379).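 Also: MDA-kb2 human breast cancer cells carrying an MMTV luciferase reporter; series mostly up to about 92 µM; nearly all actives have a fitted effect of over 25% in size.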 A digest of the protocol:
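MDA-kb2 cells (MMTV-luciferase, AR/GR), 3,000/well, 5 h attachment, then 3.0 µM nilutamide (final) and compounds at 15 concentrations. Viability by CellTiter-Fluor fluorescence after 16 h at 37 °C, 0% CO2, in the reporter wells.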

A short description of assay [4]: qHTS assay to identify small molecule agonists of the estrogen receptor beta (ER-beta) signaling pathway - cell viability counter screen (AID 1259380). Also: nearly all actives have a fitted effect of over 30% in size. Also: potency is read from the fitted curve at half-maximal effect. The method in brief:
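ER-beta-UAS-bla HEK293T cells in medium with 2% charcoal-stripped FBS, pre-incubated 6 hr, then treated 16 hr at 37C. Cytotoxicity read in the same wells by CellTiter-Glo luminescence after 30 min at room temperature.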

A short description of assay [5]: qHTS assay to identify small molecule antagonists of the estrogen receptor beta (ER-beta) signaling pathway - cell viability counter screen (AID 1259382). Also: series mostly up to about 92 µM; nearly all actives have a fitted effect of over 55% in size. A digest of the protocol: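 ER-beta-UAS-bla HEK293T cells in 2% charcoal-stripped FBS medium, treated with compound plus 1 nM 17-beta-estradiol for 16 h at 37C. Viability read by CellTiter-Glo luminescence after 30 min at room temperature in the same wells.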

Assay [6] has as its target Estrogen receptor (Homo sapiens) (UniProt P03372). As to the kind of experiment: qHTS assay to identify small molecule agonists of the estrogen receptor alpha (ER-alpha) signaling pathway in the presence of an antagonist (AID 1259383; calls by dose curve; also: nearly all actives have a fitted effect of over 15% in size; also: potency is read from the fitted curve at half-maximal effect; as to activation: top concentration of the series differs between compounds). The method in brief:
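VM7Luc4E2 cells express endogenous full-length ER-alpha with an ERE-luciferase reporter and were hormone-deprived for 5 days. Compounds at 15 concentrations were added with 10.0nM ICI-182,780 for 22hr at 37C. Luminescence was read with ONE-Glo.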

Assay [7] in a line: qHTS assay to identify small molecule agonists or antagonists of the thyroid stimulating hormone receptor (TSHR) signaling pathway - wild type cell line counter screen (AID 1259384; calls by dose curve). The method in brief:
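Counter screen in untransfected Hek293: compounds (15-point titration, triplicate) plus phosphodiesterase inhibitor Ro20-1724 added after 18 h plating; 30 min RT. Intracellular cAMP via competitive d2/cryptate immunoassay, 1 h incubation.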

Assay [8] in a line: qHTS assay to identify small molecule agonists of the estrogen receptor alpha (ER-alpha) signaling pathway in the presence of an antagonist - cell viability counter screen (AID 1259386).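 Also: series mostly up to about 92 µM; cells exposed to compounds for 22 h at 37 °C before the viability read; nearly all actives have a fitted effect of over 30% in size.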 The method in brief: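 Cell viability in VM7Luc4E2 cells (endogenous full-length ER-alpha) measured by CellTiter-Fluor fluorescence in the same wells as the luciferase screen. Cells pre-cultured 5 days in charcoal-stripped serum, then treated 22 h with compounds at 15 concentrations plus 10.0nM ICI-182,780.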

The target of assay [9] is Progesterone receptor (Homo sapiens) (UniProt P06401). Kind of assay: qHTS assay to identify small molecule agonists of the progesterone receptor (PR) signaling pathway (AID 1346784; calls by dose curve; also: nearly all actives have a fitted effect of over 30% in size). A digest of the protocol:
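PR-UAS-bla HEK 293T cells carrying a UAS-driven beta-lactamase reporter were seeded in medium with 2% charcoal-stripped FBS, preincubated 6 hr at 37C, then exposed to compounds in DMSO for 16 hr; agonism was read by LiveBLAzer B/G FRET fluorescence.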

For assay [10] the target is unchanged. As to the kind of experiment: qHTS assay to identify small molecule antagonists of the progesterone receptor (PR) signaling pathway (AID 1346795; active = well fitted inhibition curve with a large enough effect in the signal ratio in the repeat runs, not every such curve was filed as active; the % refers to the signal ratio; also: potency is read from the fitted curve at half-maximal effect). A digest of the protocol: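 PR-UAS-bla HEK293T cells carrying a UAS-driven beta-lactamase reporter were plated in medium with 2% charcoal-stripped FBS and rested 6 hr at 37C. Compounds were added with 1 nM R5020 (final) for 16 hr, then FRET substrate loaded 2 hr at room temperature.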

Assay [11] in a line: qHTS assay to identify small molecule antagonists of the progesterone receptor (PR) signaling pathway - cell viability counter screen (AID 1346798). Also: nearly all actives have a fitted effect of over 50% in size. Also: potency is read from the fitted curve at half-maximal effect. The method in brief:
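PR-UAS-bla HEK293T cells in medium with 2% charcoal-stripped FBS were treated with compounds plus R5020 for 16 hr at 37C. Cell viability was then read by CellTiter-Glo luminescence after 30 min at room temperature in the same wells.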

Assay [12] in a line: qHTS assay to identify small molecule agonists of the progesterone receptor (PR) signaling pathway - cell viability counter screen (AID 1346799; calls by dose curve; also: nearly all actives have a fitted effect of over 45% in size). The method in brief: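 PR-UAS-bla HEK293T cells, 3,000 per well in medium with 2% charcoal-stripped FBS, were preincubated 6 hr at 37C, then exposed to compounds for 16 hr; viability was read as CellTiter-Glo luminescence after 30 min at room temperature.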

Assay [13] can be described thus: qHTS assay to identify small molecule agonists of the TGF-beta/Smad signaling pathway - cell viability counter screen (AID 1346829). Also: top concentration of the series differs between compounds; nearly all actives have a fitted effect of over 45% in size. A digest of the protocol: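 CellTiter-Glo luminescence readout; SBE-bla HEK 293T cells, overnight plating, compound 5 hr at 37 C/5% CO2, then bla substrate 2 hr RT, then CellTiter-Glo 30 min RT.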
Assay [14] can be described thus: qHTS assay to identify small molecule agonists of the TGF-beta/Smad signaling pathway (AID 1346859; active = well fitted activation curve with a large enough effect in the signal ratio in the repeat runs, not every such curve was filed as active; the % refers to the signal ratio; also: series mostly up to about 77 µM). A digest of the protocol:
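HEK 293T cells stably carrying a beta-lactamase reporter driven by the Smad binding element were seeded overnight, exposed to DMSO-dissolved compounds for 5 hr at 37 C, 5% CO2, then loaded with FRET substrate for 2 hr at room temperature.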

In assay [15] the target is Thyrotropin-releasing hormone receptor (Homo sapiens) (UniProt P34981). As to the kind of experiment: qHTS assay to identify small molecule antagonists of the thyrotropin-releasing hormone receptor (TRHR) signaling pathway (AID 1346877; active = well fitted inhibition curve with a large enough effect in the repeat runs, not every such curve was filed as active; also: series mostly up to about 51 µM). A digest of the protocol:
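TRHR-expressing HEK293 cells loaded with calcium dye for 2 h at 37 C; compounds pre-incubated 5 min at room temperature before TRH challenge at 1 nM final. Intracellular calcium fluorescence read kinetically for 3 min; 15 concentrations in triplicate.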

Assay [16] addresses Thyrotropin receptor (Homo sapiens) (UniProt P16473). As to the kind of experiment: qHTS assay to identify small molecule antagonists of the thyroid stimulating hormone receptor (TSHR) signaling pathway (AID 1259385; calls by dose curve; also: nearly all actives have a fitted effect of over 20% in size). A digest of the protocol: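 Antagonist mode: compound-treated TSHR-expressing HEK293 cells were stimulated with 1.5 ng/mL TSH (final) in presence of Ro20-1724 for 30 min at RT. HTRF cAMP detection after 1 h; each compound tested at 15 concentrations, triplicate.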

Assay [17] in a line: qHTS assay to identify small molecule antagonists of the TGF-beta/Smad signaling pathway - cell viability counter screen (AID 1346824). Also: nearly all actives have a fitted effect of over 50% in size. A digest of the protocol:
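Cytotoxicity counter-screen run in the same wells as the beta-lactamase Smad reporter read: CellTiter-Glo luminescence after 30 min at room temperature. HEK 293T SBE-bla cells had 5 hr compound exposure at 37 C with TGF-beta1 (0.25 ng/mL stock).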

Assay [18] concerns the target Estrogen receptor beta (Homo sapiens) (UniProt Q92731). As to the kind of experiment: qHTS assay to identify small molecule antagonists of the estrogen receptor beta (ER-beta) signaling pathway (AID 1259378; active = well fitted inhibition curve with a large enough effect in the signal ratio in the repeat runs, not every such curve was filed as active; the % refers to the signal ratio). The method in brief: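 Antagonist mode: compounds added to beta-lactamase reporter HEK293T ER-beta-UAS cells stimulated with E2 (1nM final), 16 hr at 37C. LiveBLAzer B/G FRET substrate, 2 hours room temperature, fluorescence read-out.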

Chain of Progesterone receptor (Homo sapiens) (P06401 whole entry, looked up): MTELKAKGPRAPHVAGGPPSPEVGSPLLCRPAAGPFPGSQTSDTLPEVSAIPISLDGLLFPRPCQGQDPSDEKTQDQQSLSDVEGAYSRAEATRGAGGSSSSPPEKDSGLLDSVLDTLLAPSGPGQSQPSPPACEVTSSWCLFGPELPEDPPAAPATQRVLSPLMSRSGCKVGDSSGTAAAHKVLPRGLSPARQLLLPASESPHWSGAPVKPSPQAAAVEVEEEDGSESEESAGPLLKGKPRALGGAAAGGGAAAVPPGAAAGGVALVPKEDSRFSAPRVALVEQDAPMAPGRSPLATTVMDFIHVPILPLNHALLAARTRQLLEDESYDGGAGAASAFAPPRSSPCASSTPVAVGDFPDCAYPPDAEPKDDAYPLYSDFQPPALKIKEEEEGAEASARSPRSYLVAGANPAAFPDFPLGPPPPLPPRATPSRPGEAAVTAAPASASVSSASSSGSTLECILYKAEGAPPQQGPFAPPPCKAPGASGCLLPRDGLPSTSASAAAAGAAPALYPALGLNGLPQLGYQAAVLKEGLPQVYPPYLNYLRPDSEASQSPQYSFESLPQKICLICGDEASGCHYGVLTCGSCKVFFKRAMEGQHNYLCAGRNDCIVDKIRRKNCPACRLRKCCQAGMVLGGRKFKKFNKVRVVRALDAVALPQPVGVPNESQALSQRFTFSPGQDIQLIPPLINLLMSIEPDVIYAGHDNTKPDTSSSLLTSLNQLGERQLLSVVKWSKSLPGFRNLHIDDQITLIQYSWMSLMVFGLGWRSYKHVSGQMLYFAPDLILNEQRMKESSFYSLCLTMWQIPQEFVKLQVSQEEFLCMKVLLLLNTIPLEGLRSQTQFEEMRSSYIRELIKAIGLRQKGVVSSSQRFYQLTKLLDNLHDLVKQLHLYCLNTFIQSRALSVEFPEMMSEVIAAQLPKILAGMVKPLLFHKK
Chain of Estrogen receptor (Homo sapiens) (P03372 whole entry, looked up): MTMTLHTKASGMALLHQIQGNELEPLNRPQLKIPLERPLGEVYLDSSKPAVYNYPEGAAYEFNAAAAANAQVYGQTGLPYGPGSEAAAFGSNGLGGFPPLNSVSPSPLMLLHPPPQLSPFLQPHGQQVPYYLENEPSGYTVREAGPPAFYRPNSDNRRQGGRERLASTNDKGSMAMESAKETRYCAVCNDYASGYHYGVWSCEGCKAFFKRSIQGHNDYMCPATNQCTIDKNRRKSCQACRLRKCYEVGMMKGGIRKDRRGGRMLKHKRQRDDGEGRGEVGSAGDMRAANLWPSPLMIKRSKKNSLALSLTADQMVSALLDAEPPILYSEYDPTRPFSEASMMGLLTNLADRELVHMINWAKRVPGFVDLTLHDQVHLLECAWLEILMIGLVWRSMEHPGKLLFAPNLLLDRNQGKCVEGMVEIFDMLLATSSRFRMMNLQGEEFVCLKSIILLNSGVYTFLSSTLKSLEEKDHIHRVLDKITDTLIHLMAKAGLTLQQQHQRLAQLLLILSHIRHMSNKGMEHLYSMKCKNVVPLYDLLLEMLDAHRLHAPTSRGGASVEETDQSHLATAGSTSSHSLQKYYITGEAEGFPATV
Chain of Thyrotropin receptor (Homo sapiens) (P16473 whole entry, looked up): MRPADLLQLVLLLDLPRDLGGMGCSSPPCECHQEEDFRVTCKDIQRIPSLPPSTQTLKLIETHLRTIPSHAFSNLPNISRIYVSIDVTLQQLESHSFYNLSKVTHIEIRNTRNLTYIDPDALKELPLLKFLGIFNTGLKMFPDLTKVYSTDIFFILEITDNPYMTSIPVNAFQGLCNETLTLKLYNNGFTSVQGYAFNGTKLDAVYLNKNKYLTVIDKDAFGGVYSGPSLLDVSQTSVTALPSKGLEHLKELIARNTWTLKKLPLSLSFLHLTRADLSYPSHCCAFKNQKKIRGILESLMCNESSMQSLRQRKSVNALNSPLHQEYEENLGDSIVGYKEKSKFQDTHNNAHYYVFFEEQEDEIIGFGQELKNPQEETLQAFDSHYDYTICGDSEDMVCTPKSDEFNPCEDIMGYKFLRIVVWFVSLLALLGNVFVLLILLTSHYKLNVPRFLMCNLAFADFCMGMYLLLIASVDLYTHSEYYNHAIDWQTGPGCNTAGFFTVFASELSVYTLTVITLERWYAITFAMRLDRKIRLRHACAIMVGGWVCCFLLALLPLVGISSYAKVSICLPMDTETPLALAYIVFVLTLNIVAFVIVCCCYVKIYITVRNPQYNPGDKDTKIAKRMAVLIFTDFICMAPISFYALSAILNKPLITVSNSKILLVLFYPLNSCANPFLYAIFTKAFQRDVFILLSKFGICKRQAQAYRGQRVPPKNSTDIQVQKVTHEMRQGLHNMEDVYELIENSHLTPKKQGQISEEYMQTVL
Chain of Thyrotropin-releasing hormone receptor (Homo sapiens) (P34981 whole entry, looked up): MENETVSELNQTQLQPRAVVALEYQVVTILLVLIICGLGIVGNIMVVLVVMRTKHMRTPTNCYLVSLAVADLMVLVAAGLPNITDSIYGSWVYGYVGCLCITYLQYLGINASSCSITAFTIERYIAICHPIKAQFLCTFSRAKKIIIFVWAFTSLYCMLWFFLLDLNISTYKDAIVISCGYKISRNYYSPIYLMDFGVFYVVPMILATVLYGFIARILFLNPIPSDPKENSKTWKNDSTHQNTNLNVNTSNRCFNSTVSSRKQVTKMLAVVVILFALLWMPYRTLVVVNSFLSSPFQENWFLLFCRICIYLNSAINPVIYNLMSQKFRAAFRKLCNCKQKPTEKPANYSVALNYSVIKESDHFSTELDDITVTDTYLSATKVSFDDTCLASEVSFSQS
Chain of Estrogen receptor beta (Homo sapiens) (Q92731 whole entry, looked up): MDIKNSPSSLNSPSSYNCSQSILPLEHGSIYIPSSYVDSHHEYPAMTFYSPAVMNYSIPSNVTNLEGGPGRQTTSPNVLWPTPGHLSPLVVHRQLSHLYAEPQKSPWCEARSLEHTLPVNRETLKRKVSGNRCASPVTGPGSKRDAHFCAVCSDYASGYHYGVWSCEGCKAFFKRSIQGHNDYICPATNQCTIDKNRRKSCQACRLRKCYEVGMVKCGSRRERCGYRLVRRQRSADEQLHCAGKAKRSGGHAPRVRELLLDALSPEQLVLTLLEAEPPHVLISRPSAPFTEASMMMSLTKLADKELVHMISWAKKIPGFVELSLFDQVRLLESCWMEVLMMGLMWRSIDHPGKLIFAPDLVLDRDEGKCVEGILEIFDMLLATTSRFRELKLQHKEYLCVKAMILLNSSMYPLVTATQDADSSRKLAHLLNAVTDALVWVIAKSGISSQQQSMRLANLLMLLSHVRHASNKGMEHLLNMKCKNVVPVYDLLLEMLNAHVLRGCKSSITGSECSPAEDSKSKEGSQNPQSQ

As to `CCc1c2c(nc3ccc(OC(=O)N4CCC(N5CCCCC5)CC4)cc13)-c1cc3c(c(=O)n1C2)COC(=O)[C@]3(O)CC`, the Potency entry in assay [1], in assay [2], in [3], in [4], in assay [5] and in assay [6] was “inactive” throughout. The Potency result in [8], in assay [9], in assay [10], in assay [11] and in [12] was “inactive” each time. The outcome in assay [7], in [13], in [14] and in [15] was inactive.
Turning to `CC(=O)Oc1ccc(C(=C2CCCCC2)c2ccc(OC(C)=O)cc2)cc1`, the Potency result in assay [1], in [2], in assay [3], in [5], in [16] and in assay [8] was “inactive” each time. In addition, the Potency result in assay [9] and in assay [12] was “inactive” each time. For the same compound, the figures for the Potency in [6] and in [10] were 2.37 µM (active) and 13.3 µM (active), respectively. For the same compound, the result in assay [7], in assay [13] and in [14] was inactive.
In the case of `O=C1OCCN1/N=C/c1ccc([N+](=O)[O-])o1`, the Potency result in assay [1], in assay [2], in assay [3], in [4], in [5] and in assay [6] was “inactive” each time. In addition, the Potency result in [16], in [8], in [9], in [10], in assay [11] and in [12] was “inactive” throughout. The compound was classed as inactive in [7], in [17], in assay [13], in [14] and in assay [15].
In the case of `O=C(Nc1ccc([N+](=O)[O-])cc1)Nc1ccc([N+](=O)[O-])cc1`, the Potency result in assay [1], in assay [2], in assay [5], in assay [8], in assay [9] and in assay [10] was “inactive” in each case. The compound was classed as inactive in assay [7], in assay [17], in assay [13], in assay [14] and in assay [15].
On to `O=C(CS)OCCOC(=O)CS`, for which the Potency result in assay [1], in assay [2], in [3], in assay [5], in [16] and in assay [8] was “inactive” in each case. Besides, the Potency entry in assay [9], in assay [10] and in [12] was “inactive” throughout. In assay [4], the Potency is 30.6 µM (active). Also, the result in assay [7], in assay [17], in assay [13], in assay [14] and in [15] was inactive.
In the case of `CCOC(=N)CC(=O)OCC`, the Potency entry in assay [1], in assay [2], in assay [18], in assay [3], in [6] and in [16] was “inactive” throughout. In addition, the Potency entry in assay [8] is “inactive”. For the same compound, the result in assay [7], in assay [17], in assay [13], in assay [14] and in [15] was inactive. The Potency in [11] is 17.2 µM (active).
As to `CO[C@@]12[C@H](COC(N)=O)C3=C(C(=O)C(C)=C(N)C3=O)N1C[C@@H]1N[C@@H]12`, the Potency result in [1], in assay [2], in [3], in assay [4], in assay [5] and in [9] was “inactive” each time. Further, the Potency entry in assay [11] was “inactive”. Besides, the compound was classed as inactive in assay [17], in [13] and in assay [14].
Turning to `O=C(CCCN1CCC(O)(c2ccc(Br)cc2)CC1)c1ccc(F)cc1`, the Potency result in assay [1], in assay [2], in [3], in assay [6], in assay [8] and in [9] was “inactive” throughout. Besides, the Potency result in [11] and in assay [12] was “inactive” throughout. Further, the Potency in [4] was 23.7 µM (active). Moreover, the result in [7], in assay [17], in [13], in assay [14] and in assay [15] was inactive.
`CCC(Cc1ccccc1)(C(=O)c1ccc(N2CCOCC2)cc1)N(C)C` (stereo not given): the Potency result in [1], in assay [2], in assay [18], in assay [5], in assay [6] and in assay [16] was “inactive” each time. Moreover, the Potency entry in [9] was “inactive”. In addition, the call in [7], in assay [13], in [14] and in assay [15] was inactive. The Potency in assay [10] is 48.6 µM (active).
